Assay results taken from PubChem BioAssay AID1778 (Sanford-Burnham Center for Chemical Genomics, 2009).
Hit rate of the full screen: of about 290,000 compounds, about 260 (0.09%) were called active. Only a selection was taken, and actives are over-represented in it overall. Measured potencies and affinities stand elsewhere. A number with no mark means an inactive call. Rule as the data show it: active = inhibition above about 50%; inactive = the rest.

Target: Kappa-type opioid receptor (Homo sapiens) (UniProt P41145)
Assay: KOR antagonists, beta-arrestin recruitment, cell-based, luminescence, uHTS (AID 1778)
Details: antagonist mode, active compounds read high; at 10 µM unless noted

Sequence of Kappa-type opioid receptor (Homo sapiens) (P41145 whole entry, looked up): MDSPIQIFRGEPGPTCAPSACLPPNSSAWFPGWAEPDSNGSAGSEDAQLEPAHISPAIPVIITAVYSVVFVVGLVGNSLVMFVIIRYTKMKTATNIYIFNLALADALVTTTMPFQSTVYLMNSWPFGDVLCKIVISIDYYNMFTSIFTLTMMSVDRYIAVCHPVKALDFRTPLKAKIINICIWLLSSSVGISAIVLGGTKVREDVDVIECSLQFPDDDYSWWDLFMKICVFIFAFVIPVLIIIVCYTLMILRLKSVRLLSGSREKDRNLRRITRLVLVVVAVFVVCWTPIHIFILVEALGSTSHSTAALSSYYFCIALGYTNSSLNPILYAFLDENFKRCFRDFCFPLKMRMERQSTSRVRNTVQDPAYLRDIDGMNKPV

Structure (SMILES) | inhibition
CN(C)c1ccc(P(=O)(Nc2cccc(C(F)(F)F)c2)N2CCOCC2)c(NC(=O)c2cccs2)c1 (configuration not stated) | 41.3%
CCc1ccc(N(CC(=O)NC)S(C)(=O)=O)cc1 | 9.3%
CNC(=O)COC(=O)c1ccccc1C(=O)c1ccc(Cl)c([N+](=O)[O-])c1 | -7.4%
COc1ccc(S(=O)(=O)N2CCN(c3ccccn3)CC2)cc1[N+](=O)[O-] | 5.2%
C/C(=N\NC(=O)c1ccccc1)c1cccc(Br)c1 | 21.6%
Cc1c(Nc2cc(N3CCOCC3)c3nonc3c2[N+](=O)[O-])c(=O)n(-c2ccccc2)n1C | 25.4%
Cc1[nH]oc(=O)c1N=Nc1ccccc1 | -11%
Cc1ccc(NC(=O)CC(C)CC(=O)NCc2ccccc2)cc1Cl (configuration not stated) | -17.8%
COc1ccc(C(=O)/C=C/C(=O)N(Cc2ccc(F)cc2)C(C(=O)NC2CCCCC2)c2ccncc2)c(O)c1 (configuration not stated) | 6.8%
Oc1c(C=Nc2cccnc2)sc2ccccc12 | -24.2%
O=C1CNC(=S)N1c1nc2ccccc2s1 | 18.9%
O=C(Nc1nnc(C2=COCCO2)o1)c1ccc(Cc2ccccc2)cc1 | -22.6% [at 20 µM]
CCOc1ccc(-c2nc(C#N)c(NCC3CCCO3)o2)cc1 (configuration not stated) | 10.1%
C=CCNC(=S)N/N=C(\C)c1cccc(OC)c1 | 26.1%
CCC(C)(C)NC(=O)C1CCN(c2nc(OC)nc(OC)n2)CC1 | -16.1%
C/C(=N\S(=O)(=O)c1ccc(C)cc1)NC(=S)Nc1ccc(C)cc1 | -12%
O=C(NC(NC(=S)Nc1cccc(Cl)c1)C(Cl)(Cl)Cl)OCc1ccccc1 (configuration not stated) | 5.1%
Cc1ccc(NC(=O)C23CCC(C)(C(=O)[C@H]2Br)C3(C)C)cc1 (some centres not stated) | -3.6%
COc1ccc(CNC(=S)NCc2ccc(Cl)cc2)cc1OC | -4.7%

Structure (SMILES) | inhibition
Cc1cc(C(=O)Nc2ccc(Br)cc2)cs1 | 9.2%
O=C(Nc1cccc(C(F)(F)F)c1)Oc1ccc(Cl)c2cccnc12 | 65.4% (active)
Cc1ccnc(NC(=O)c2sc3cc(Cl)ccc3c2Cl)c1 | 9.3%
NC(=S)Nc1ncc(C(F)(F)F)cc1Cl | -71.5% [at 20 µM]
Cc1cc(Cl)ccc1NC(=O)Cn1cncn1 | -2.4%
CC(C)(C)C(=O)/C(C#N)=C/c1cccs1 | 1.1%
CC(C)CNC(=S)N(CCCN(C)C)Cc1cc2cc3c(cc2[nH]c1=O)OCCO3 | -1.3% [at 20 µM]
CCC1CCC(C(=O)NC(C(=O)NCCc2ccc(S(N)(=O)=O)cc2)C(C)C)CC1 (configuration not stated) | -31%
CCCCn1c(-c2cccs2)nc2oc3ccccc3c(=O)c2c1=O | 17.8%
O=C(CSc1cccc2cccnc12)N/N=C/c1ccc(F)cc1 | 17.3%
Cc1cccc(-n2c(SCc3ccc(C#N)cc3)nnc2-c2c[nH]c3ccccc23)c1 | 6.1%
Cc1ccc(N=Nc2cc(C)ccc2O)c(C)c1 | 19.5%
O=C(c1ccc(CNS(=O)(=O)c2ccc(Br)cc2)cc1)N1CCCCCC1 | -30.5%
CSCCNC(=O)c1ccc(OC2CCN(S(=O)(=O)N(C)C)CC2)cc1 | 11.7% [at 20 µM]
CC(C(=O)O/N=C(\N)c1ccccn1)c1ccc([N+](=O)[O-])cc1 (configuration not stated) | -1.4%
COc1ccc(CCN2C(=O)C(Oc3ccccc3)C2c2ccc3c(c2)OCO3)cc1 (configuration not stated) | -53.4%
COc1ccc(OC)c2c1C(=O)c1ccccc1C2=O | -4.5%
C/C(=C\c1ccc(F)cc1)C(=O)c1c(C)cc(C)[nH]c1=O | 5.1%
CCCOCn1cc(F)c(=O)[nH]c1=O | 20.7%

Structure (SMILES) | inhibition
Nc1c2c(nc3sc4c(c13)CCCC4)-c1ccccc1CC2 | 9.5%
Fc1ccccc1/C=N/Nc1ncnc2ccccc12 | 10.9%
Cc1ccc(C(=O)N[C@@H](C)CN2C3=NC[C@H](C)N3C[C@H]2Cc2ccc(O)cc2)cc1Br | 45.3%
Cc1[nH][nH]c(=O)c1C(c1c(C)[nH][nH]c1=O)c1cn(Cc2ccc(F)cc2)c2ccccc12 | 53.6% (active)
CC(=O)c1cc(-c2ccccc2)[nH]c1N1CCOCC1 | -10.8%
COC(=O)c1c(NC(=O)CN2CCN(c3ncccn3)CC2)sc(C(N)=O)c1C | -4.1%
Oc1csc(Cc2nc(-c3ccc(-c4ccccc4)cc3)cs2)n1 | 3.4%
CC(=O)OCCNc1cc(SC(C)C)c2nonc2c1[N+](=O)[O-] | -32.5%
Cc1cc2nnc(SCC(=O)Nc3cc(S(=O)(=O)N4CCOCC4)ccc3Cl)n2c2ccccc12 | -21.8%
O=C(NCc1ccccn1)C(=O)NN=C1CCCCCCCCCCC1 | -9.2% [at 20 µM]
CCc1nnc(NC(=O)CSc2nnc(CNc3cccc(Cl)c3)n2CC)s1 | -7.1%
CC(C)(C)C1CCC(=NNC(=S)Nc2cccnc2)CC1 (configuration not stated) | 11.2%
CC1CC2=C(NC(=S)NC2c2cccc(F)c2)/C(=C/c2cccc(F)c2)C1 (configuration not stated) | 4.5%
CC(C)CCn1nnnc1CN1CCN(c2ccc(F)cc2)CC1 | -16.4% [at 20 µM]
O=C(CO/N=C1\CCCc2nonc21)Nc1ccc(Br)cc1 | 24.7%
O=S(=O)(Nc1ccc(N=Nc2ccc(O)c3ccccc23)cc1)c1ccccc1 | -3.4%
COC(=O)CCC(=O)Nc1c(C)n(C)n(-c2ccccc2)c1=O | 22.3% [at 20 µM]
CCOc1ccc(C(=O)C(CCC(CN(C)C)C(=O)c2ccc(OCC)cc2)CN(C)C)cc1 (configuration not stated) | 15.2%
O=[N+]([O-])c1ccc(Sc2cccc[n+]2[O-])c2nonc12 | 93% (active)
